Common to all, as to assay: DAPPL (digital affinity profiling via proximity ligation, sequencing); 10 mM Tris-HCl pH 7.5, 50 mM NaCl, 1 mM DTT, 4% glycerol, room temperature, 30 min; GST-TFs on glutathione beads, 16-mer random dsDNA library, 0.1% formaldehyde crosslink after washing; high values mean tight binding
For assay [1], the target named is T1, FLI1 (Homo sapiens, UniProt Q01543 1-452).
T1 sequence: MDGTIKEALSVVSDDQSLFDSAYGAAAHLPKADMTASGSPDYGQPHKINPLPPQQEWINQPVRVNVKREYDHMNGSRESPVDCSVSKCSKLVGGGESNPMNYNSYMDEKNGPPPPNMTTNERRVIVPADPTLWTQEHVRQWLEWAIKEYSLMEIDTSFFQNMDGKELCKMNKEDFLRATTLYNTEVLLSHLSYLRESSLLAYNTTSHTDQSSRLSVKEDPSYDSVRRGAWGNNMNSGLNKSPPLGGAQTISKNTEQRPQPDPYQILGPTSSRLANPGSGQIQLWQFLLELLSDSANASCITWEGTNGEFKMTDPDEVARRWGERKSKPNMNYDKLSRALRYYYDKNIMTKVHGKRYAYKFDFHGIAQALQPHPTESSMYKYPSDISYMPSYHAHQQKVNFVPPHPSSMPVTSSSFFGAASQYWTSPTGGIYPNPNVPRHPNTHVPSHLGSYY
Particulars: protein: recombinant; tags: N-terminal GST; dsDNA, one strand shown. The method in brief:
(§1)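 Beads coated with glutathione captured GST-fused human transcription factors that had been expressed in yeast, and the factors were then given DNA barcodes and pooled with a tag-only sample. The pools were incubated with 200 nmole of a random double-stranded 16-mer DNA library in Tris/NaCl/DTT/glycerol buffer for 30 min at room temperature, washed, crosslinked with 0.1% formaldehyde and proximity-ligated with BsaI/T4 ligase at 37 °C for 1 h. PCR amplification and Illumina NextSeq500 sequencing came last. Binding signal is each hexamer's read frequency for a factor divided by its frequency for the tag-only sample.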

For assay [2], the target named is T2, ELK1 (Homo sapiens, UniProt P19419 1-428).
T2 sequence: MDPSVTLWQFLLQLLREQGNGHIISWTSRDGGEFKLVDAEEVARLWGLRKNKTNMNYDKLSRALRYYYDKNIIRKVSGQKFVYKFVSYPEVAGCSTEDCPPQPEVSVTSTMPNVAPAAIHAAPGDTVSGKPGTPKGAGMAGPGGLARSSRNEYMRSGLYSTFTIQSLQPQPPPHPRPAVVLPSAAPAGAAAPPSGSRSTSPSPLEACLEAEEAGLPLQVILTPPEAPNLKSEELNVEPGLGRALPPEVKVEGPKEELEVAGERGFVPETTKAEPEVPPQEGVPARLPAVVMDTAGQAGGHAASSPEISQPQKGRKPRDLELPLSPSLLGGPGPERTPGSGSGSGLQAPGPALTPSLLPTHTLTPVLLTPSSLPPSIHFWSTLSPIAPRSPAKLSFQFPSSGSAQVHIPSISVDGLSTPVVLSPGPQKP
The conditions noted are these: protein: recombinant; tags: N-terminal GST; dsDNA, one strand shown. The method in brief: as §1

For assay [3], the target named is T3, GABPA (Homo sapiens, UniProt Q06546 1-454).
T3 sequence: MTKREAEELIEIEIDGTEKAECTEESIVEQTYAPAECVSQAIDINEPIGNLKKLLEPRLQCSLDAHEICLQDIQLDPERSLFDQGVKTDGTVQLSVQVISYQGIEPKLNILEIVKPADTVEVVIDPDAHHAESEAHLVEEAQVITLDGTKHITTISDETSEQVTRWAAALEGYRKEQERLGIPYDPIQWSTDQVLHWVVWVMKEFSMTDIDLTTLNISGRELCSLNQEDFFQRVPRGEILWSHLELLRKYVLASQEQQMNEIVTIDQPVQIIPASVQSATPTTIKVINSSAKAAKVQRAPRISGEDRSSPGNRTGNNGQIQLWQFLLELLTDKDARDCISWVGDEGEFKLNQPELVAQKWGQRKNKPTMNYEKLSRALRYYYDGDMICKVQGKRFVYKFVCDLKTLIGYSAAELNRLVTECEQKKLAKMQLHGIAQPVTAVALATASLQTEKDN
Particulars: protein: recombinant; tags: N-terminal GST; dsDNA, one strand shown. The method in brief: as §1

In assay [4] the target is T4, ERG (Homo sapiens, UniProt P11308 1-479).
T4 sequence: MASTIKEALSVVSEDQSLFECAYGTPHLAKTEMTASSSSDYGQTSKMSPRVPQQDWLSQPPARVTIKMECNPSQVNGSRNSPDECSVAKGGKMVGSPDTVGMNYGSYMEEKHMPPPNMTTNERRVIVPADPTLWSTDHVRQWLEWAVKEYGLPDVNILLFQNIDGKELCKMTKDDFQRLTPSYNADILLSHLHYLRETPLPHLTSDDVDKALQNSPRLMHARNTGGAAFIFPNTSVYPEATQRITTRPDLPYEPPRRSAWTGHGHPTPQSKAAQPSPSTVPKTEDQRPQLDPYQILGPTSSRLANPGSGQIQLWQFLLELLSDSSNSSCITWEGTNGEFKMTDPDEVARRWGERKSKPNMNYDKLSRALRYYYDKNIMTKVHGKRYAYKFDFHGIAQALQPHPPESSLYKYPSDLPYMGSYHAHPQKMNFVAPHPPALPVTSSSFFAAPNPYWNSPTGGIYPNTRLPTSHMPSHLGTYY
The conditions noted are these: protein: recombinant; tags: N-terminal GST; dsDNA, one strand shown. The method in brief:
as §1

The target of assay [5] is ELF1 (Homo sapiens, UniProt P32519 1-619). The conditions noted are these: protein: recombinant; tags: N-terminal GST; dsDNA, one strand shown. The gist of the method: as §1
ELF1, sequence (P32519 whole entry): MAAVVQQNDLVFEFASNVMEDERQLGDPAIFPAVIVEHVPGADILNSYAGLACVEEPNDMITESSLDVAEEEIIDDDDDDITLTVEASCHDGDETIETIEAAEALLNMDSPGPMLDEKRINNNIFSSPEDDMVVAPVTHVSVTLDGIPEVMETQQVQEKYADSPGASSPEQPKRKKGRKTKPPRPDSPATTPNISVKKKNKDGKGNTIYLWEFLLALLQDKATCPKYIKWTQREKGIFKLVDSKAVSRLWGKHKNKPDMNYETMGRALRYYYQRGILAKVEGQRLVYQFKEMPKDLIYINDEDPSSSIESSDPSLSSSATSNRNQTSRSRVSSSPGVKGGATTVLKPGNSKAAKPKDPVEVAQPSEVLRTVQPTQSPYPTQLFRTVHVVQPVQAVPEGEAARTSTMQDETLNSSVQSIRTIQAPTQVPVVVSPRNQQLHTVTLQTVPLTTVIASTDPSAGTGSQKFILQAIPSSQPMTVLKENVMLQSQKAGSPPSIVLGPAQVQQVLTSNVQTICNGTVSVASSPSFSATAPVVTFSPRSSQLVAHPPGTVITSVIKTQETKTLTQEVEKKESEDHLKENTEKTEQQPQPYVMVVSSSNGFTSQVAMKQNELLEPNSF
The target of assay [6] is T5, EHF (Homo sapiens, UniProt Q9NZC4 1-300).
T5 sequence: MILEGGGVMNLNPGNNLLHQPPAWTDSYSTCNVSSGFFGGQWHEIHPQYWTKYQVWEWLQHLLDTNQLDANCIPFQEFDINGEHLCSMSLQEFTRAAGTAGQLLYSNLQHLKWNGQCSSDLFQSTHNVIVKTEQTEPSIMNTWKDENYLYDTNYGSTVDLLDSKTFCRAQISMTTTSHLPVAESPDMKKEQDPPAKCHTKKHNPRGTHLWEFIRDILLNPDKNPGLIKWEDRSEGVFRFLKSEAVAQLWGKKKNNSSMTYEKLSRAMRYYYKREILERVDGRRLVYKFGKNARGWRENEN
The conditions noted are these: protein: recombinant; tags: N-terminal GST; dsDNA, one strand shown. The method in brief: as §1

Assay [7] concerns the target SPI1 (Homo sapiens, UniProt P17947 1-270). The conditions noted are these: protein: recombinant; tags: N-terminal GST; dsDNA, one strand shown. The method in brief: as §1
Assay [8] concerns the target SPIB (Homo sapiens, UniProt Q01892 1-262). The conditions noted are these: protein: recombinant; tags: N-terminal GST; dsDNA, one strand shown. The method in brief:
as §1

The target in assay [9] is T6, ELK3 (Homo sapiens, UniProt P41970 1-407).
T6 sequence: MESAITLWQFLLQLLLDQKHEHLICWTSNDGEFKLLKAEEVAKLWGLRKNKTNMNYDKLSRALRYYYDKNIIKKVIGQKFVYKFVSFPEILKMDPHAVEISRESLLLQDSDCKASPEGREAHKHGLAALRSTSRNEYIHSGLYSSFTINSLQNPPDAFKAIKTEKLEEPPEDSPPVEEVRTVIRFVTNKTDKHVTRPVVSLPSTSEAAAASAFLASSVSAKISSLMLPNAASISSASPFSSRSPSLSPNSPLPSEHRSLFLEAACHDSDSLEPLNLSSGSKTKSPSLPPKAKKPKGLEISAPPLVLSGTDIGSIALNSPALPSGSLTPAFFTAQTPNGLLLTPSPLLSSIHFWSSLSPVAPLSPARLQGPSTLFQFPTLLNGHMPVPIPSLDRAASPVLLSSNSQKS
The conditions noted are these: protein: recombinant; tags: N-terminal GST; dsDNA, one strand shown. The method in brief:
as §1

The target of assay [10] is T7, FEV (Homo sapiens, UniProt Q99581 1-238).
T7 sequence: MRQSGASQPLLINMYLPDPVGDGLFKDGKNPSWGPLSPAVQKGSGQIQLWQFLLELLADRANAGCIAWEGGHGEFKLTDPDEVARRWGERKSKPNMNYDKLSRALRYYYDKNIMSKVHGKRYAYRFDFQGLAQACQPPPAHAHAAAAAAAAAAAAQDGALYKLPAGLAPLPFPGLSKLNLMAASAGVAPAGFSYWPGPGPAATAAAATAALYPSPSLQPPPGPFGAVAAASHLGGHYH
The conditions noted are these: protein: recombinant; tags: N-terminal GST; dsDNA, one strand shown. The method in brief:
as §1

The target of assay [11] is ETV5 (Homo sapiens, UniProt P41161 1-510). Particulars: protein: recombinant; tags: N-terminal GST; dsDNA, one strand shown. The gist of the method: as §1
ETV5, sequence (P41161 whole entry): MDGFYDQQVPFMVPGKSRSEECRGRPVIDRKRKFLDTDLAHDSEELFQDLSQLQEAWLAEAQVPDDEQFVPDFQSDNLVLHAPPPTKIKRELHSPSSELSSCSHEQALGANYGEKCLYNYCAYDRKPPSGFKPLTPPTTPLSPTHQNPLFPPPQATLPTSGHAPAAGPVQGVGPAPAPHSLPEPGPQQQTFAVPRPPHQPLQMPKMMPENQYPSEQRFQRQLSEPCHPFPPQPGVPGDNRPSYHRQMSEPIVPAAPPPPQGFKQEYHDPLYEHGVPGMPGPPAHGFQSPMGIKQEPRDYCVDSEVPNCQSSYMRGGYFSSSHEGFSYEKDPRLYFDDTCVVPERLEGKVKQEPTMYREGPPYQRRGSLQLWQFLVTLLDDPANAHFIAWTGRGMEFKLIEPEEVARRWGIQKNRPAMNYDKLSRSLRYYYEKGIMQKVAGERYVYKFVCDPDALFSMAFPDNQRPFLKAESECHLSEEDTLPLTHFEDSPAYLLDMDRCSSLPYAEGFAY
In assay [12] the target is HSF1 (Homo sapiens, UniProt Q00613 1-529). The conditions noted are these: protein: recombinant; tags: N-terminal GST; chain copies: 3; dsDNA, one strand shown. The gist of the method:
as §1

Assay [13] concerns the target T8, SPIC (Homo sapiens, UniProt Q8N5J4 1-248).
T8 sequence: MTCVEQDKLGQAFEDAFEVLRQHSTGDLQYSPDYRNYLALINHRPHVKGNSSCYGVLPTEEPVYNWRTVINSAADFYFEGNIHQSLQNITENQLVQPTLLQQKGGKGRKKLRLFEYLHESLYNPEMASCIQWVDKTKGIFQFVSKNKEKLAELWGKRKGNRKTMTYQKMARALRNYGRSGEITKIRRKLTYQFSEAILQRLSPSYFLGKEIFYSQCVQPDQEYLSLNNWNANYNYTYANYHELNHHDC
The conditions noted are these: protein: recombinant; tags: N-terminal GST; dsDNA, one strand shown. The method in brief:
as §1

For assay [14], the target named is ELF4 (Homo sapiens, UniProt Q99607 1-663). The conditions noted are these: protein: recombinant; tags: N-terminal GST; dsDNA, one strand shown. The gist of the method: as §1
ELF4, sequence (Q99607 whole entry): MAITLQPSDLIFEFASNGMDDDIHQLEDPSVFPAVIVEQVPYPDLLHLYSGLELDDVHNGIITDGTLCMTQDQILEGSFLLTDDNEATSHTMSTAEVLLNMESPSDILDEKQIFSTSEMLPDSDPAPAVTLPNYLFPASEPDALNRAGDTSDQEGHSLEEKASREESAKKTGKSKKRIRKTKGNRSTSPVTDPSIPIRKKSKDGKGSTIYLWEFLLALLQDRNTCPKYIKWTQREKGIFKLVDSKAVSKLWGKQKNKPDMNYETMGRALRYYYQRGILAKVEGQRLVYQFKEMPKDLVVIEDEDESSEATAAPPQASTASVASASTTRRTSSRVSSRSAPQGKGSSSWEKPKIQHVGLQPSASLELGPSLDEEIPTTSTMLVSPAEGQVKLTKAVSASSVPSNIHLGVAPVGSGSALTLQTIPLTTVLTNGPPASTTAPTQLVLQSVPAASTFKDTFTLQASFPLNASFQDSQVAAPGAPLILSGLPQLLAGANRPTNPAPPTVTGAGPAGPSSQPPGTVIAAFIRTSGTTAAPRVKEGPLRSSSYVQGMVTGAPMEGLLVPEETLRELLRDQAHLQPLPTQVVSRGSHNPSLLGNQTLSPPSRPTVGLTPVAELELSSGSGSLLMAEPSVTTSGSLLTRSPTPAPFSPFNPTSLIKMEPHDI
Assay [15] addresses T9, ELK4 (Homo sapiens, UniProt P28324-2 1-405).
T9 sequence: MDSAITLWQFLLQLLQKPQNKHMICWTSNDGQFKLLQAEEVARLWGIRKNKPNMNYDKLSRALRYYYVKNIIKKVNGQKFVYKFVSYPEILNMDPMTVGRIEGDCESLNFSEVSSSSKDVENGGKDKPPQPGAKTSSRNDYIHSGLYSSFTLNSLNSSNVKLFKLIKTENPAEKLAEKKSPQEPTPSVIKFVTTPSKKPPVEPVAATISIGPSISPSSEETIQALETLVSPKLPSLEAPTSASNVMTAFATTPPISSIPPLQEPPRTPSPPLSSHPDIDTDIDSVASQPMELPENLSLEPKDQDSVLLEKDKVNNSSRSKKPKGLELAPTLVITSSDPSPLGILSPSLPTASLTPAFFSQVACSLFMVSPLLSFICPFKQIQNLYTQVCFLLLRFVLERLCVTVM
The conditions noted are these: protein: recombinant; tags: N-terminal GST; dsDNA, one strand shown. The gist of the method: as §1

For assay [16], the target named is CRX (Homo sapiens, UniProt O43186 1-299). The conditions noted are these: protein: recombinant; tags: N-terminal GST; dsDNA, one strand shown. The method in brief:
as §1

In assay [17] the target is ETV1 (Homo sapiens, UniProt P50549 1-477). Particulars: protein: recombinant; tags: N-terminal GST; dsDNA, one strand shown. The gist of the method: as §1
ETV1, sequence (P50549 whole entry): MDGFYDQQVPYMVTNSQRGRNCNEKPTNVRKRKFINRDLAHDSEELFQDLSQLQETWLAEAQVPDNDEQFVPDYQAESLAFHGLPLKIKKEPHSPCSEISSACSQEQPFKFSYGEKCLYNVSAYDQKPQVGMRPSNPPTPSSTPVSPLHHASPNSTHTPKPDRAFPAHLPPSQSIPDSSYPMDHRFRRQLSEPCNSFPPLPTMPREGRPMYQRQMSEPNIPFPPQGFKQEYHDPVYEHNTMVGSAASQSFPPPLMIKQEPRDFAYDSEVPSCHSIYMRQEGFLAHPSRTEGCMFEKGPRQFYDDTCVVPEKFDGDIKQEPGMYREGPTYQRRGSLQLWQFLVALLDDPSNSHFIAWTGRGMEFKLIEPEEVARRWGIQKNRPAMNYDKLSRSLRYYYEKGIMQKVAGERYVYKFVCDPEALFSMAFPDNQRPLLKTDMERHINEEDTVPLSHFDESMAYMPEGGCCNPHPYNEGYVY

SPIB, sequence (Q01892 whole entry): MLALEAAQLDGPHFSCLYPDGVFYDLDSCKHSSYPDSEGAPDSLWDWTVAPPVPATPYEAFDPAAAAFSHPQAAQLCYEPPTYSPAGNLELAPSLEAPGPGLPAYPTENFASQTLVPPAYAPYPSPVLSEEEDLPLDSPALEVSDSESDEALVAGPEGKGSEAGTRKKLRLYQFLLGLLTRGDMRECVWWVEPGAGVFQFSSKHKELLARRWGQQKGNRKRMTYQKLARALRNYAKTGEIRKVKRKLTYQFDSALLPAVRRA
CRX, sequence (O43186 whole entry): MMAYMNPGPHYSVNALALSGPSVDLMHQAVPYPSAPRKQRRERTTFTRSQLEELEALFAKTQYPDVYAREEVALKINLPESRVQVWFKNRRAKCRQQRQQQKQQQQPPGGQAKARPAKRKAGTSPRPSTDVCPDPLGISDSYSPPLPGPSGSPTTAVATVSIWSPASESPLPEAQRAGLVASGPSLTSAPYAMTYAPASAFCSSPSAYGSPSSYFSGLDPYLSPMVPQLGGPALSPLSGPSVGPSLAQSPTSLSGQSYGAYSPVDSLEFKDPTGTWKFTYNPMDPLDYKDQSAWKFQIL
HSF1, sequence (Q00613 whole entry): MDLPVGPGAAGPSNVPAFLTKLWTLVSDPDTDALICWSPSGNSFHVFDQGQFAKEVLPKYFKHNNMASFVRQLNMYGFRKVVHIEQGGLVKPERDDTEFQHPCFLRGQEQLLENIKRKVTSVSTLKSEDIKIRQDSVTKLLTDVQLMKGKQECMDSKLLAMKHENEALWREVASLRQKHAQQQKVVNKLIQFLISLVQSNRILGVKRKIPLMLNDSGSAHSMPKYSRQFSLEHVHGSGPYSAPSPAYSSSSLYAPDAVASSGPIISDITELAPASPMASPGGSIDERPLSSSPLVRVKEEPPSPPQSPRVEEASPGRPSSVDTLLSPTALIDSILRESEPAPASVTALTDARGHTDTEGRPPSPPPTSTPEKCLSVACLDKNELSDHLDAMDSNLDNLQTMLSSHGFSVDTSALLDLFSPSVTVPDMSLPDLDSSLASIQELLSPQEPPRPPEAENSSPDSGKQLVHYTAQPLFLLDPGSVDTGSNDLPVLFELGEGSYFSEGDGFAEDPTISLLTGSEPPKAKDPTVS

For TAGAAA, the binding signal in assay [1] was 1.1 fold enrichment (6-mer frequency, TF over GST control); in assay [2] it was 1.03 fold enrichment (6-mer frequency, TF over GST control); in assay [3], 1.02 fold enrichment (6-mer frequency, TF over GST control); in assay [4], 1.04 fold enrichment (6-mer frequency, TF over GST control); in [5], 1.09 fold enrichment (6-mer frequency, TF over GST control); in assay [6], 1.07 fold enrichment (6-mer frequency, TF over GST control). In addition, the binding signal in [7] was 1.11 fold enrichment (6-mer frequency, TF over GST control); in [8], 1.11 fold enrichment (6-mer frequency, TF over GST control); in assay [9], 1.09 fold enrichment (6-mer frequency, TF over GST control); in assay [10], 1.04 fold enrichment (6-mer frequency, TF over GST control); in assay [11], 1.03 fold enrichment (6-mer frequency, TF over GST control); in [12], 3.06 fold enrichment (6-mer frequency, TF over GST control). Further, the binding signal in [13] was 1.12 fold enrichment (6-mer frequency, TF over GST control); in assay [14] it was 1.1 fold enrichment (6-mer frequency, TF over GST control); in [15], 1.13 fold enrichment (6-mer frequency, TF over GST control); in assay [16] it was 1.58 fold enrichment (6-mer frequency, TF over GST control); in assay [17] it was 1.13 fold enrichment (6-mer frequency, TF over GST control).

For the origin of these results see publication PMC7862700, “An all-to-all approach to the identification of sequence-specific readers for epigenetic DNA modifications on cytosine”.
